High-throughput results from PubChem.
PLK1 PBD block = qHTS for Inhibitors of PLK1-PDB (polo-like kinase 1 - polo-box domain): Primary Screen; Serine/threonine-protein kinase PLK1 (Homo sapiens), P53350; hit rate 2.8% among 360,000; Plk1 PBD binding of FITC phosphopeptide, fluorescence polarization; Potency, µM, inactives show max response, negative = inhibition, actives largely listed as inhibitors; also: potency is read from the fitted curve at half-maximal effect; series mostly up to about 57 µM; nearly all actives have a fitted effect of over 65% in size
PI4K2A block = qHTS for small molecular inhibitors of PI4K2A; hit rate 0.13% among 420,000; purified PI4K2A, ADP-Glo luminescence, 1 h; stronger effect = lower value; activity change, negative = inhibition, % at 76.9 µM; in the data active = activity change below about -50%; inconclusive = mostly about -30% to -49%;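 also: -100% = wells without enzyme as full effect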
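Compounds are screened against recombinant PI4K2A using PI as substrate and ATP, the latter dispensed at 300 microM. Reactions run one hour at ambient temperature before ADP-Glo detection; full inhibition defined by wells lacking enzyme.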
GLS inh = qHTS for Inhibitors of Glutaminase (GLS). Glutaminase kidney isoform, mitochondrial (Homo sapiens), O94925. GLS enzymatic activity, qHTS titration. Potency, µM (titrated, usually from 45.5 µM), without a hit: top-dose activity change, negative = inhibition, usual class: inhibitors. hit rate 0.21% among 410,000. AID 624170, 2012; also: potency is read from the fitted curve at half-maximal effect
Target sequence (O94925 whole entry, looked up, canonical isoform): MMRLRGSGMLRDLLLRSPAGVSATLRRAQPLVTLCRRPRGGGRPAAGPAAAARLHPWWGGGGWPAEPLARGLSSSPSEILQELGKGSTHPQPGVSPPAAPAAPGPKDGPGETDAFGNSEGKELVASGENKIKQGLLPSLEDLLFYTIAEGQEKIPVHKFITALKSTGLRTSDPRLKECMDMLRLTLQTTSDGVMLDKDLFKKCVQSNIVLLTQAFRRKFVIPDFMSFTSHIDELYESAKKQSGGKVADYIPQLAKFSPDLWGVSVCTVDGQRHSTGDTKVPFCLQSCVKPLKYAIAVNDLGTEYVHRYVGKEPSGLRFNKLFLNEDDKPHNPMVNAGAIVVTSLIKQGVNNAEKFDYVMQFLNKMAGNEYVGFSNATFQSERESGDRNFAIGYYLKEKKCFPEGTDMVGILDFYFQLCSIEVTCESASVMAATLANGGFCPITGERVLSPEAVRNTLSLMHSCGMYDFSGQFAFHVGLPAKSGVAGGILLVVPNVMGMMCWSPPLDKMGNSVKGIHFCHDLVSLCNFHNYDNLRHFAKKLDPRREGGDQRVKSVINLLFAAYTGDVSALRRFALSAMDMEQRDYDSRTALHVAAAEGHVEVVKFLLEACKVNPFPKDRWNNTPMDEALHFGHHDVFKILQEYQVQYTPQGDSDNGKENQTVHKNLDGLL
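Compounds were pin-transferred onto hKGA, after which L-glutamine (1 mM solution) and a detection mix of glutamate oxidase, HRP and Amplex Red were added. Initial and 30 min RT fluorescence reads were collected.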
GCN5L2 inh = qHTS Assay for Inhibitors of GCN5L2; Histone acetyltransferase KAT2A (Homo sapiens), Q92830; GCN5L2 HAT assay, ThioGlo1 CoA-SH fluorescence; Potency, µM (highest dose often 58.9 µM), without a hit: top-dose activity change, negative = inhibition, hits mostly inhibitors; hit rate 0.21% among 390,000; also: potency is read from the fitted curve at half-maximal effect
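Enzyme at 20nM final was mixed with library compounds for 15 min at room temperature. Peptide H3(1-25) at 75uM, acetyl-CoA at 70uM and ThioGlo1 at 50uM were then added. Plates were read immediately and after 20 min (Ex340nm/Em540nm).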
VDR inh = Inhibitors of the vitamin D receptor (VDR): qHTS. Vitamin D3 receptor (Homo sapiens), P11473. VDR-SRC2-3 peptide fluorescence polarization, 2 h. Potency, µM, without a hit: max response, negative = inhibition, actives largely listed as inhibitors. hit rate 0.93% among 400,000; also: potency is read from the fitted curve at half-maximal effect
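FP read-out; VDR + SRC2-3 coactivator peptide; 23 nl compound by pintool; 2 h RT incubation; reagents held at 4 deg C, protected from light.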
* marks the source's active call; other numbers are inactive results; ? = inconclusive; nt = no result shown; ! = not active in a repeat; [ ] = dose if it differs, or a comment. The list is not random: actives were taken first. Their share in the collection is about 3.1%. Unless noted, calls follow the shape of the dose curve; as a rule, active = well fitted curve in the direction sought with a large enough effect; inconclusive = small, poorly fitted or top-dose-only effect, or another doubt; inactive = no such curve, though single readings can be large; an effect the other way counts as inactive or inconclusive. Unless noted, % is scaled to controls: 0 for no effect and ±100 for the full control effect.

SMILES	PLK1 PBD block	PI4K2A block	GLS inh	GCN5L2 inh	VDR inh
C=CCn1c(=O)c2c(nc(Br)n2Cc2ccccc2Cl)n(C)c1=O	30µM*	-11	-21%	-30%	-4%
CC(=O)N1CCN(c2ccc(O)cc2)CC1	nt	0	nt	nt	nt
O=C(O)c1ccc(-c2noc(-c3ccccc3F)n2)cc1	nt	-68*	-3%	nt	-7%
CCCCC/C=C/C=C1/C(=O)C=C[C@@H]1C/C=C\CCCC(=O)O	nt	nt	nt	?	20µM*
O=S(=O)(N/N=C/c1ccc(F)cc1)c1ccccc1	-14%	2	1%	-1%	9%
O=C(O)CCN1C(=O)/C(=C/c2ccc(-c3nc4ccccc4s3)o2)SC1=S	9.5µM*	0	?	?	?
CCCOc1ccc(NC(=O)CC2C(=O)N(c3ccccc3)C(=O)N2Cc2ccc(F)cc2)cc1 (centres undefined)	nt	0	0%	-1%	6%
COc1cc(-c2nnc(-c3cc(OC)c(OC)c(OC)c3)o2)cc(OC)c1OC	-1%	4	-2%	-12%	5%
COc1ccc(NC(=O)N(CCc2c(C)[nH]c3ccccc23)Cc2cccs2)cc1OC	nt	0	nt	nt	nt
CCN1/C(=C/C(=O)c2ccco2)Sc2ccccc21	?	-2	-1%	-11%	20%
CCCCN(C(=O)C1CC(=O)N(c2ccc3c(c2)OCCO3)C1)c1c(N)n(CC(C)C)c(=O)[nH]c1=O (centres undefined)	-7%	-7	-8%	-1%	9%
O=C(CN1C(=O)/C(=C\c2cccc(Br)c2)Oc2ccccc21)NCCCN1CCOCC1	27µM*	4	20%	-10%	-24%
CCCC(=O)Nc1ccc(NC(=O)CCc2ccccc2)cn1	3µM*	-21	?	-2%	-17%
Cc1ccc(C2CC(c3ccc(F)cc3)Nc3nc(N)nn32)cc1 (centres undefined)	27µM*	-4	18%	-1%	-19%
CCC(=O)Nc1ccc2nc(C3CC3)n(Cc3ccc(C(C)(C)C)cc3)c(=O)c2c1	12µM*	8	7%	-1%	?
O=C(Cn1cc(SCc2ccccc2Cl)c2ccccc21)N1CCCCCC1	nt	-1	-12%	-9%	14%
CCOCCCNC(=O)c1c[nH]c2ccc(OCC)cc2c1=O	30µM*	-6	1%	0%	?
CCSc1nc2ccccc2n1C(=O)/C=C\c1ccc(OC)c(OC)c1	-2%	28	0%	-14%	50µM*
Cc1cccc(NC(=O)Cn2c(=O)n(CCCS(=O)(=O)C3CCCCC3)c(=O)c3ccccc32)c1	nt	-3	20%	-8%	-11%
N#C/C(=C\c1cc(O)c(O)c(O)c1)C(N)=O	-4%	-9	-18%	-18%	-11%
N#Cc1c(NC(=O)c2cnccn2)sc2c1CCCC2	27µM*	-7	15%	-10%	-2%
COC(=O)Cn1c(=O)c(C)nc2ccccc21	30µM*	1	-17%	0%	-18%
COc1cccc(/C=N/NC(=O)C(C)n2nnc3ccccc32)c1 (centres undefined)	19µM*	1	?	0%	?
NC(=O)SCC(=O)Nc1ccccc1C(=O)O	-13%	-19	14%	15%	79µM*
Cc1ccc(NC(=O)C2CCCN(c3nnc(-n4cccc4)s3)C2)cc1C (centres undefined)	nt	-3	nt	nt	nt
SMILES	PLK1 PBD block	PI4K2A block	GLS inh	GCN5L2 inh	VDR inh
O=S(=O)(Nc1cc(Sc2ncn[nH]2)c(O)c2ccccc12)c1ccccc1	2.1µM*	-64*	0%	22µM*	?
COc1ccc(N=C2NN=C(c3ccc4c(c3)OCCO4)CS2)cc1	27µM*	-8	-4%	0%	-10%
C[C@@H](CN1CC(=O)NC(=O)C1)N1CC(=O)NC(=O)C1	nt	-13	nt	nt	nt
O=C(CSc1nnc(-c2cccnc2)n1-c1ccccc1)Nc1ccccn1	3.4µM*	-5	?	-12%	-18%
O=C(CSc1n[nH]c(-c2ccco2)n1)Nc1ccc(Br)cc1	27µM*	4	0%	-28%	-15%
CCNc1nc(NC#N)nc(SCC(=O)OCC)n1	0%	-1	-2%	-5%	1%
COc1cc(/C=N/NC(=O)c2cccc3ccccc23)cc(OC)c1OC	30µM*	6	12%	?	-15%
CC(=O)Nc1ccc(SCC(=O)c2cc(C)ccc2C)cc1	19µM*	4	6%	5%	-14%
N#Cc1cccc(-c2nccc(NCc3cccnc3)n2)c1	nt	nt	nt	-20%	-8%
Cc1ccc(/C=N/n2cnc3sc(C)c(C)c3c2=O)o1	21µM*	-4	0%	-9%	?
CCOC(=O)[C@]12CCCC=C1N(Cc1ccc(OC)cc1)C(=O)[C@@H]2CC(=O)N1CCN(C(=O)c2ccco2)CC1	nt	-3	nt	nt	nt
S=c1[nH]nc(SCc2ccccc2)c2[nH]cnc12	?	-3	7.1µM*	nt	-10%
CCC(=O)N1c2ccc(S(=O)(=O)CCC(=O)NCc3ccc4c(c3)OCO4)cc2CC1C (centres undefined)	24µM*	0	20%	-17%	?
COC[C@H]1CCCN1c1ccc2c(c1)O[C@H](C)CCN(C1CC1)S2(=O)=O	nt	-2	nt	nt	nt
COc1ccccc1NC(=O)Cc1nnc(SCC(=O)Nc2ccccc2F)n1C	12µM*	3	-13%	-1%	?
O=[N+]([O-])c1ccc(Cl)c(/C=N/n2c(COc3ccccc3)n[nH]c2=S)c1	24µM*	-10	11%	-13%	?
CCC(c1ccccc1)C(CC)c1cc(O)c(O)c(O)c1 (centres undefined)	6µM*	-6	11µM*	nt	?
CCN(CC)C(=O)c1sc(NC(=O)c2ccncc2)c(C(=O)OC)c1C	-20%	0	1%	-5%	?
COc1cc(CC2COC(c3ccc(O)c(OC)c3)C2COC(C)=O)ccc1O (centres undefined)	-29%	-12	11µM*	-16%	6%
Cc1ccc(S(=O)(=O)N2CCOCC2)cc1NC(=O)COC(=O)CNC(=O)c1ccccc1	-3%	3	-10%	-2%	1%
O=C1c2cccc3c(O)ccc(c23)C(=O)N1c1ccc(Cl)cc1	4.7µM*	-4	17%	-3%	38%
COc1ccc(-c2[nH][nH]c(=O)c2NC(=O)c2ccccn2)cc1	-5%	-20	11%	nt	nt
C=C(C)C(=O)Nc1cccc(C2=NOC3(C2)C[C@H](C(N)=O)N(C(=O)c2ccccc2)C3)c1 (some centres undefined)	?	-25	5%	-1%	-13%
O=C(O)c1cccc(NC2=C(Cl)C(=O)c3ccccc3C2=O)c1	17µM*	-27	9%	-6%	?
c1cncc(CNc2ncnc3ccc(-c4ccco4)cc23)c1	nt	nt	nt	-2%	nt
NC(=Nc1cccc(F)c1)NC(=O)OCc1ccccc1	nt	4	nt	nt	nt
CCc1ccc(CNCC(=O)N2CCC3(CC2)OCCO3)s1	nt	-5	nt	nt	nt
CC1CCCCC1NC(=O)COC(=O)c1c2c(nc3ccccc13)/C(=C/c1ccco1)CC2 (centres undefined)	11µM*	?	-23%	?	-23%
